Measured values reported in PubChem BioAssay (NCATS).
Unmarked numbers belong to inactive results. Active and inactive are the calls of the source. No stated cut-off is given here; in the data, active means potency below about 10 µM; inactive means the rest.

Molecular target: Lysosomal acid glucosylceramidase (Homo sapiens) (UniProt P04062)
Assay: Glucocerebrosidase-p2 (AID 348)
Conditions: purified GBA, blue fluorogenic substrate, 40 min
From the text: Beta-glucocerebrosidase catalyzes the hydrolysis of beta-glucocerebroside to glucose and ceramide. The inherited deficiency of beta-glucocerebrosidase results in Gaucher disease, which is characterized by a wide variety of symptoms including hepatosplenomegaly, anemia, thrombocytopenia, bony lesions and bone marrow infiltration with characteristic storage cells, known as Gaucher cells. There are also forms of the disorder affecting the central nervous system. Patients with the same genotypes can manifest with diverse clinical presentations and it is believed that improper folding and trafficking of beta-glucocerbrosidase may contribute to the phenotypes observed.
Low molecular weight molecules, acting as chaperones, may potentially restore trafficking of misfolded beta-glucocerebrosidase from the endoplasmic reticulum to the lysosomes, thereby enhancing functional lysosomal beta-glucocerebrosidase activity.
Using normal beta-glucocerebrosidase, an assay was developed to screen for small molecule inhibitors that could potentially act as molecular chaperones on the mutant forms [developed with NIH investigator Dr. Ellen Sidransky#s laboratory]. Two pro-fluorescent substrates were chosen for two screens against a small molecule library. One beta-glucocerebrosidase assay used Resorufin beta-D-Glucopyranoside (Marker Gene Technology Inc.), generating a red fluorescent product. The second assay used […] fluorescent product. The Km for the Resorufin beta-D-Glucopyranoside and Fluorescein di-beta-D-Glucopyranoside were determined to be 71.2 uM and 855 uM, respectively. The IC50 values of Conduritol B Epoxide, a known glucocerebrosidase inhibitor, were determined to be 87.5 uM and 117 uM, respectively. The use of two difference pro-fluorescent substrates in the screens helped to eliminate false positives. All compounds were screened in a titration series resulting in AC50s (e.g., IC50s or EC50s). Data normalization and AC50 calculations were accomplished using GeneData software.
NCGC Assay Protocol Summary
Both enzyme and substrate were diluted in buffer composed of 50mM citric acid/KH2PO4, 10mM sodium taurocholate and 0.01% tween-20 at pH 5.9. The final concentration of the enzyme was 0.2 nM in both assays. The compound library was titrated in 7 to 15 concentrations for the primary screens with a final concentration ranging from 0.6 nM to 50 uM. This particular assay protocol is for the "blue" substrate, and it was performed in 1536-well plate format as follows:
Blue fluorescence substrate assay:
1 uL substrate (final concentration of 80 uM)
Incubate at room temperature (RT) for 40 minutes
3 uL stop solution (1 M NaOH and 1 M glycine in water)
Read the plate in Viewlux plate reader (Ex=365(10) and Em=440(10)).
Potency means the concentration at half of the fitted maximal effect.

Chain of Lysosomal acid glucosylceramidase (Homo sapiens) (P04062 whole entry, looked up): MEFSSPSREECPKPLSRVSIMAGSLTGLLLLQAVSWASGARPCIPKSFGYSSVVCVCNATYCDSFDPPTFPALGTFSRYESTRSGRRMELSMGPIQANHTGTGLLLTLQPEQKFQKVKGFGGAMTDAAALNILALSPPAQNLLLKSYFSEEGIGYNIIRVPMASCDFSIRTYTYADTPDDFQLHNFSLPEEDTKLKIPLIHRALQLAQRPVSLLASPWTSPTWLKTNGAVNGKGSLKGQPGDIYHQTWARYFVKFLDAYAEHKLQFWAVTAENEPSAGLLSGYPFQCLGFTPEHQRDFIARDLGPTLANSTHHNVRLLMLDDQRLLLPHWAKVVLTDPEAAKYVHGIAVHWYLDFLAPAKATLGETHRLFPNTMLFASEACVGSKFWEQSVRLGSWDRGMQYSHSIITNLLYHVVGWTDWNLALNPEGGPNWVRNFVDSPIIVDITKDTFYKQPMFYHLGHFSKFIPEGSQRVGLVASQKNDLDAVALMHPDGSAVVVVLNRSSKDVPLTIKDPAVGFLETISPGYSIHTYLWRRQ

SMILES	Potency
Cc1ccc(C)c(C(=N)c2ccccc2Cc2ccccc2)c1	> 11.4 µM
O=C(O)C1CC2(C1)CC(C(=O)O)C2 (stereo not given)	> 11.4 µM
c1ccc(C[C@@H](Nc2cccnc2)c2ccccc2)cc1	> 11.4 µM
COc1ccc(OC)c(-c2cc(C(=O)O)c3cc4ccccc4cc3n2)c1	> 11.4 µM
O=C1/C(=C/c2cccnc2)SC(=S)N1Cc1ccco1	> 11.4 µM
OCCCNc1ncnc2[nH]ncc12	> 11.4 µM
Nc1ccccc1SCc1csc(-c2ccc(Cl)cc2)n1	> 11.4 µM
Nc1ccc(-c2ccc(Nc3cc(S(=O)(=O)O)c(N)c4c3C(=O)c3ccccc3C4=O)cc2)c(S(=O)(=O)O)c1	> 11.4 µM
O=[N+]([O-])c1ccc(S(=O)(=O)Cc2ccccc2)c([N+](=O)[O-])c1	> 11.4 µM
O=C(Nc1ccc(Nc2ccc3c(c2)C(=O)c2ccccc2C3=O)c2c1C(=O)c1ccccc1C2=O)c1ccccc1	> 11.4 µM
Cc1c(Cl)cc(C(C)(C)C)c(O)c1Cc1c(C)c(Cl)cc(C(C)(C)C)c1O	> 11.4 µM
CC(C)(C)CNCCO	> 11.4 µM
Cc1nc(CN2CCCCC2)c(O)c(=O)[nH]1	> 11.4 µM
CN(CC(=O)O)Cc1c(O)c(Cl)cc(Cl)c1Cl	> 11.4 µM
Cc1cnc(CNc2nc(-c3cccnc3)nc3ccccc23)cn1	> 11.4 µM
c1ccc2c(CSCc3cccc4ccccc34)cccc2c1	> 11.4 µM
O=C(O)C(Cc1ccccc1-c1ccccc1)C(=O)O	> 11.4 µM
N[C@@]1(C(=O)O)CCC[C@@H]1C(=O)O	> 11.4 µM
O=C(O)c1c2c(c(O)c3c1CN(C1CCCCC1)CO3)OCN(C1CCCCC1)C2	> 11.4 µM
Cc1ccc(N=Nc2c(O)ccc3cc(S(=O)(=O)O)ccc23)cc1	> 11.4 µM

SMILES	Potency
CCCCC[C@@H](O)[C@@H]1C(=O)O[C@@H](C)[C@@H](O)\C=C/C=C\C=C/C=C\C=C(\C)[C@H](O)C[C@H](O)C[C@H](O)C[C@H](O)C[C@H](O)C[C@H](O)C[C@@H]1O	> 11.4 µM
C=C(Br)CN(C)CC(=C)Br	> 11.4 µM
O[C@H](C[C@@H]1CCCCN1)c1ccc2c(c1)oc1ccccc12	> 11.4 µM
OC1CC2CC[C@H](C1)N2CCCN1c2ccccc2Sc2ccc(Cl)cc21 (stereo not given in full)	> 11.4 µM
C[C@H](CN(C)C)C(=O)c1ccccc1C(=O)O	> 11.4 µM
[N-]=[N+]=CC(=O)COC(=O)c1ccccc1	> 11.4 µM
Cc1cc(O)c(C(C)C)cc1N=Cc1ccccc1O	> 11.4 µM
c1ccc(C(CCN2CC3CCC(CC3)C2)c2ccccc2)cc1	> 11.4 µM
O=C(O)CCSCc1ccc(I)cc1	> 11.4 µM
C[N+](C)(C)CC(=O)N/N=C\c1c(O)ccc2ccccc12	> 11.4 µM
N#C[C@@H](N=Nc1ccccc1C(=O)O)C(N)=O	> 11.4 µM
Ic1ccc2c(c1)N(c1ccccc1)c1cc(Nc3ccc4nc5ccc(I)cc5[n+](-c5ccccc5)c4c3)ccc1N2	7.99 µM (active)
CN1CCc2nc(N)nc(-c3nc(N)nc4c3CN(C)CC4)c2C1	> 11.4 µM
CC(=O)Nc1ccc(S(=O)(=O)N=S(C)C)cc1	> 11.4 µM
O=C1c2ccccc2C(=O)c2c(NC3CCCCC3)ccc(Nc3ccc(S(=O)(=O)O)cc3)c21	> 11.4 µM
Nc1ccc(N=Nc2ccc(-c3ccc(O)cc3)cc2)c2ccc(S(=O)(=O)O)cc12	> 11.4 µM
Cc1ccc([C@@H](O)c2cnc(C)n2Cc2ccccc2)cc1	> 11.4 µM
C[C@H](C(=O)c1ccncc1)c1ccccn1	> 11.4 µM
O=[N+]([O-])c1ccc(Nc2nc3ccccc3s2)cc1	> 11.4 µM
C[C@]1(O)CC[C@H]2[C@H]3CC=C4N5CCN=C5CC[C@@]4(C)[C@H]3CC[C@@]21C	> 11.4 µM
